{
  "source": "PubChem BioAssay (NCI)",
  "note": "About 83,000 compounds went through this panel and 20% of them were active in at least one assay; those are over-represented in the sample as a whole.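 Plates (96-well) were seeded with cells, treated with compound at one concentration, and incubated for 48 hours before percent growth was determined.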 Active and inactive are the calls of the source. How the source made its calls: active means growth percent below 10; inactive means the rest.",
  "data": [
    {"test_system": "A498 renal", "assay": "NCI-60 one-dose screen, 48 h (100 = growth as untreated, 0 = no growth, -100 = all killed)", "conditions": "10 µM unless noted", "values": [
      {"smiles": "O=c1cc(-c2ccccc2)[nH]c2ncc(-c3ccc(F)cc3)n12", "growth": "59% (inactive)"},
      {"smiles": "N#Cc1cccc(C2C3=C(COC3=O)N(CCO)c3cc4c(cc32)OCO4)c1", "note": "(configuration not stated)", "growth": "11.9% (inactive)"},
      {"smiles": "COC(=O)c1nc(-c2ccccc2)oc1S(=O)(=O)NCC(c1ccc(Cl)cc1)N1CCOCC1", "note": "(configuration not stated)", "growth": "90.4% (inactive)"},
      {"smiles": "CC1(C)CC[C@]2(C(=O)N[C@H](CO)Cc3ccccc3)CC[C@]3(C)C(=CC[C@@H]4[C@@]5(C)CCCNC(C)(C)[C@@H]5CC[C@]43C)[C@@H]2C1", "growth": "85.1% (inactive)"},
      {"smiles": "COc1ccc(C(=O)Cn2c(C(=O)c3ccc(OC)cc3)nc3ccccc32)cc1", "growth": "34.2% (inactive)"},
      {"smiles": "COc1ccc(C2=CC(c3cc(OC)c(OC)c(OC)c3)n3ncnc3N2)cc1", "note": "(configuration not stated)", "growth": "-5.66% (active)"},
      {"smiles": "COc1ccc(C(=O)Cn2c(C(=O)c3ccc(Cl)cc3)nc3ccccc32)cc1", "growth": "77.9% (inactive)"}
    ]},
    {"test_system": "CCRF-CEM leukemia", "assay": "NCI-60 one-dose screen, 48 h (100 = growth as untreated, 0 = no growth, -100 = all killed)", "conditions": "10 µM unless noted", "values": [
      {"smiles": "CCCCCN(CCCCC)CC(O)c1cc(C)c2ccc3cc(C(C)C)ccc3c2c1", "note": "(configuration not stated)", "growth": "-7.34% (active)"},
      {"smiles": "CN(Cc1ccccc1)c1nc(Cl)c(C2CC(c3ccccc3)=NN2c2ccccc2)s1", "note": "(configuration not stated)", "growth": "94.3% (inactive)"},
      {"smiles": "COC(=O)c1ccc(NC(=O)Nc2ccc(C(=O)OC)cc2)cc1", "growth": "90.8% (inactive)"},
      {"smiles": "C=C1C(=O)O[C@H]2[C@H]1CC/C(COC(=O)NCc1ccc(Cn3c(=O)sn(-c4ccc(C#N)cc4)c3=O)cc1)=C\\CC[C@@]1(C)O[C@@H]21", "growth": "3.9% (active)"},
      {"smiles": "NS(=O)(=O)c1ccc(-c2cc(-c3nnc(SCC(=O)Nc4ccc(C(=O)/C=C/c5ccc(Cl)cc5)cc4)n3-c3ccccc3)c3ccccc3n2)cc1", "growth": "90.3% (inactive)"},
      {"smiles": "CO[C@H](C(=O)[C@@H](O)[C@@H](C)O)[C@@H]1Cc2cc3cc(O[C@H]4C[C@@H](O[C@H]5C[C@@H](O)[C@H](O)C(C)O5)[C@H](O)C(C)(O)O4)cc(O)c3c(O)c2C(=O)[C@H]1O[C@H]1C[C@@H](O[C@H]2C[C@@H](O[C@H]3C[C@@H](OC)[C@H](O)C(C)O3)[C@@H](O)C(C)O2)[C@H](O)C(C)O1", "note": "(some centres not stated)", "growth": "54.5% (inactive)"},
      {"smiles": "COc1ccc(/C=C(/C(=O)n2cnnn2)c2cc(OC)c(OC)c(OC)c2)cc1", "growth": "5.78% (active)"},
      {"smiles": "COc1cccc(/C=N/NC(=O)c2ccccc2N2CCCC2)c1O", "growth": "-14% (active)"},
      {"smiles": "CN1CCN(c2ccc(NC(=O)c3cncnc3Nc3ccc(OCc4cccc(F)c4)c(Cl)c3)cc2)CC1", "growth": "16.2% (inactive)"},
      {"smiles": "C=C1C(=O)O[C@H]2[C@H]1CC/C(CNC(=O)c1c[nH]c3ccc(F)cc13)=C\\CC[C@@]1(C)O[C@@H]21", "growth": "-21% (active)"},
      {"smiles": "Cc1ncc(C(=O)Nc2ccc(CN3CCN(C)CC3)c(C(F)(F)F)c2)cc1C#Cc1cnc(N)c2ncccc12", "growth": "-1.21% (active)"},
      {"smiles": "CCNC(=O)Oc1ccc(/C(=C(/CC)Cc2ccccc2)c2ccc(OCCN3CCCC3)cc2)cc1", "growth": "87.2% (inactive)"},
      {"smiles": "CCOC(=O)c1ccccc1-c1c2ccc(=[N+](C)C)cc-2oc2cc(N(C)C)ccc12", "growth": "30.3% (inactive)"},
      {"smiles": "O=C(Nc1ncc(Cc2ccccc2)s1)c1ccc2c(c1)OCCCO2", "growth": "16.2% (inactive)"},
      {"smiles": "CCCCNc1cc(-c2cn[nH]c2-c2cc(C)cc(OC)c2)nc(-c2cccnc2)n1", "growth": "84.7% (inactive)"},
      {"smiles": "C=C1CC[C@@H]2[C@](C)(COC(C)=O)[C@H](OC(C)=O)CC[C@@]2(C)[C@@H]1CC(Nc1ccc(S(=O)(=O)NC(C)=O)cc1)C1=CCOC1=O", "note": "(some centres not stated)", "growth": "-27.9% (active)"},
      {"smiles": "C/C=C(\\C)C(=O)N[C@H]1C(O)C[C@]2(C)C3CC[C@@]4(C)C(CC[C@@H]4C(C)N(C)C)C3CCC2C1O", "note": "(some centres not stated)", "growth": "14.6% (inactive)"},
      {"smiles": "O=C(O)COc1ccc(Cl)c(Cl)c1", "growth": "100% (inactive)"},
      {"smiles": "NS(=O)(=O)c1ccc(C(=O)NN2C(=O)c3c(Br)c(Br)c(Br)c(Br)c3C2=O)cc1", "growth": "101% (inactive)"},
      {"smiles": "CS(=O)(=O)c1ccc(NC(=O)c2ccccc2)nc1", "growth": "74.7% (inactive)"},
      {"smiles": "FC(F)(F)Oc1cccc(-c2cnc3ccc(-c4ccncc4)nn23)c1", "growth": "4.57% (active)"},
      {"smiles": "Cc1ccc2c(-n3nc(C#N)c(C#N)c3N)cc(=O)[nH]c2c1", "growth": "88.6% (inactive)"},
      {"smiles": "CCOC(=O)c1c(C)nc2c(c1N)CC(=O)N2Cc1ccc(OC)cc1", "growth": "117% (inactive)"},
      {"smiles": "COc1cccc(CCNc2ncnc3c2ncn3Cc2nnc3c4ccccc4c(Cl)nn23)c1", "growth": "34% (inactive)"},
      {"smiles": "C=C1C(=O)O[C@H]2[C@H]1CC/C(COC(=O)c1ccc(C(=O)O)s1)=C\\CC[C@@]1(C)O[C@@H]21", "growth": "-28.7% (active)"}
    ]}
  ]
}
